For assay [1], the target named is T1, Aspartate--tRNA(Asp/Asn) ligase (Mycobacterium tuberculosis (strain ATCC 25618 / H37Rv)) (UniProt P9WFW3). Also: in the data most compounds retested in dose-response had high values.
T1 sequence (whole entry): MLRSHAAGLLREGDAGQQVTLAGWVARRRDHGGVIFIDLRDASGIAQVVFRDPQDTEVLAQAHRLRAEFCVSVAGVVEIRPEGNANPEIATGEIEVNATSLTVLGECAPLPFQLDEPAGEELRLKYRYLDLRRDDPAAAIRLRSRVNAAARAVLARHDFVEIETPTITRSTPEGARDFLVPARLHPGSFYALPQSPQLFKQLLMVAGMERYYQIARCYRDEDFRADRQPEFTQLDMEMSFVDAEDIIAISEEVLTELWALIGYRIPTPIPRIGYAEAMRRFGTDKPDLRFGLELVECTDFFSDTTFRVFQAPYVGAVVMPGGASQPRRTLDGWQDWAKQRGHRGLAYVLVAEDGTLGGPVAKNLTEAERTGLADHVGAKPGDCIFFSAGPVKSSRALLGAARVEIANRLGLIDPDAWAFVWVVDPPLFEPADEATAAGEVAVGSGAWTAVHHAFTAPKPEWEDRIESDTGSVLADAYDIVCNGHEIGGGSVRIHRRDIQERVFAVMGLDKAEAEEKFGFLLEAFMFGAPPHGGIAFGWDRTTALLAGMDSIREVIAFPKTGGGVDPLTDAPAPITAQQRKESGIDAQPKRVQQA
In words: Assay for Asp RNA synthetase-1 from Mycobacterium tuberculosis. The assay is classed as functional. Also on record: scale not given: direction of the effect not stated beside the values. To be noted: 30 µM.

Assay [2] concerns the target Shiga toxin 2 (Escherichia coli O157:H7) (UniProt P09385+P09386). In words: E. coli 0.157:H7 Shiga Toxin SOP - stx2 screening assay. It is filed as functional. Details: scale not given: direction of the effect not stated beside the values. To be noted: 30 µM.

As for `Cc1csc(N2CCN(C(=O)CCc3nccs3)CC2)n1`, the figures for the Percent Effect in assay [1] and in assay [2] were 2.49% and 7.79%, respectively.

With `CN(C)[C@@H]1CCN(C(=O)NC2CCCC2)[C@H]1Cc1cnn(C)c1`, the Percent Effect is -2.75% in assay [1] and -11.7% in assay [2].

With `Cc1ccccc1-c1noc(CN2CCn3c(nnc3C3CC3)C2)n1`, the Percent Effect in assay [1] is -0.7%; in assay [2] it was -48.8%.

Regarding `N#CCCN(C(=O)CN1CCCC1c1ccsc1)c1ccccc1F` (stereo not given), the Percent Effect in assay [1] is -3.67%; in assay [2] it was 4.76%.

Regarding `CCN1CCN(C(=O)c2nc(C)n(-c3ccccc3Cl)n2)CC1`, the figures for the Percent Effect in assay [1] and in assay [2] were -3.15% and 0.607%, respectively.

As for `c1ccc(-c2nc(CNC3CCc4ncnn4C3)co2)cc1` (stereo not given), the figures for the Percent Effect in assay [1] and in assay [2] were -3.79% and -10.8%, respectively.

Take `Cc1nc(C(=O)N2CCC(Nc3cccnn3)CC2)cs1`: the Percent Effect in assay [1] is -7.35%; in assay [2], -19.2%.

Take `Cn1ccc(C(=O)N2CCN(CCc3ccccc3)CC2)cc1=O`: the figures for the Percent Effect in assay [1] and in assay [2] were -1.76% and -19.1%, respectively.

Consider `c1ccc(C[C@H]2[C@H](N3CCOCC3)CCN2Cc2cccnc2)cc1`, for which the Percent Effect in assay [1] was 2.33%; in assay [2], -7.76%.

On to `Cc1cnc(C(=O)N2CCc3ncnc(C)c3CC2)cn1`, for which the figures for the Percent Effect in assay [1] and in assay [2] were 0.251% and -27.4%, respectively.

Regarding `COc1ccc(OC)c(NC(=O)c2nc3ccccc3n(C)c2=O)c1`, the Percent Effect is 1.01% in assay [1] and -23.2% in assay [2].

Turning to `CCC(C)c1noc(C2CCN(C(=O)c3cccs3)CC2)n1` (stereo not given), the Percent Effect was 4.84% in assay [1] and -48% in assay [2].

As to `CC(C)NC(=O)C1CN(C(=O)Nc2ccccc2)CC12CCOCC2` (stereo not given), the Percent Effect in assay [1] was 12.7%; in assay [2], -4.72%.

For the molecule `Cc1cccc(C)c1OCCC(=O)N1CCC(c2nncn2C)CC1`, the figures for the Percent Effect in assay [1] and in assay [2] were -2.43% and -9.22%, respectively.

Regarding `Cc1ccc(C(=O)N2CCN(C(=O)Nc3ccccn3)CC2)o1`, the figures for the Percent Effect in assay [1] and in assay [2] were 4.09% and 10.3%, respectively.

In the case of `CCN1C(=O)C2(CCOCC2)c2cc(NC(=O)c3ccco3)ccc21`, the figures for the Percent Effect in assay [1] and in assay [2] were -3.45% and -26.8%, respectively.

As to `CCCS(=O)(=O)N1CCN(c2ccnc(N3CCCC3)n2)CC1`, the results for the Percent Effect in assay [1] and in assay [2] were 2.06% and -50.6%, respectively.

As to `CCOCC1CN(C(=O)N(C)C)Cc2nn(C)cc21` (stereo not given), the Percent Effect in assay [1] was 7.75%; in assay [2], -4.03%.

For `CC(=O)N1CCC(Cc2cnc(-c3c(C)n[nH]c3C)cn2)C1` (stereo not given), the figures for the Percent Effect in assay [1] and in assay [2] were -11.6% and -7.52%, respectively.

Regarding `CN(C)C(=O)[C@@H]1CCO[C@@H]2CCN(CCc3ccccc3)C[C@@H]21`, the figures for the Percent Effect in assay [1] and in assay [2] were -3.08% and 1.17%, respectively.

As to `COc1cc2cc(C(=O)O)n(C)c2c(OC)c1OC`, the Percent Effect in assay [1] was -3.95%; in assay [2], 1.12%.

For `Cc1cc(NCc2cc3n(n2)CCCN(C(=O)N(C)C)C3)ncn1`, the Percent Effect in assay [1] is 0.54%; in assay [2], -3.81%.

As for `COCc1noc(C2(c3ccc(Br)cc3)CCOCC2)n1`, the Percent Effect in assay [1] was 0.524%; in assay [2], -0.633%.

`Cc1cc(C)n(Cc2ccc(C(=O)NCCN3CCOCC3)cc2)n1`: the Percent Effect in assay [1] was -4.18%; in assay [2], 6.83%.

Turning to `CC(=O)c1c(F)cccc1N1CCC(CS(N)(=O)=O)CC1`, the Percent Effect in assay [1] was -3.49%; in assay [2], -2.68%.

Consider `CC(C)c1nccn1-c1cccc(C2CCCN(C3CCCC3)C2)n1` (stereo not given), for which the Percent Effect in assay [1] worked out at 3.46%; in assay [2] it was 3.04%.

`CCn1c(CN2CCC(O)(C(=O)OC)CC2)nc2c(F)cccc21`: the Percent Effect in assay [1] was -3.57%; in assay [2], -24.9%.

Consider `CN(C)CC1CN(Cc2cccc(C(=O)N(C)C)c2)CCO1` (stereo not given), for which the Percent Effect in assay [1] was -3.06%; in assay [2], -24.2%.

For the molecule `CCOc1ccc(CC(CNC(=O)c2ccoc2)C(N)=O)cc1` (stereo not given), the Percent Effect was -3.95% in assay [1] and -12.5% in assay [2].

On to `Cc1cc(C(=O)N2CC[C@@H]3CN(c4ncccn4)CCO[C@@H]3C2)c(C)o1`, for which the Percent Effect in assay [1] is 7.23%; in assay [2], -7.5%.

In the case of `CN1CCN(Cc2cnc3n2CCN(Cc2cccs2)C3)CC1`, the results for the Percent Effect in assay [1] and in assay [2] were 5.52% and -18.8%, respectively.

Turning to `CC(=O)N1CCC(c2ccnc(Nc3cncnc3)n2)C1` (stereo not given), the Percent Effect is -0.956% in assay [1] and -11.8% in assay [2].

On to `Cc1cnccc1N1CCCN(C(=O)CCCS(N)(=O)=O)CC1`, for which the Percent Effect in assay [1] is -1.55%; in assay [2], -11.6%.

With `O=C(NCc1ccco1)[C@@]12CCO[C@@H]1CCN(CCN1CCCC1)C2`, the Percent Effect in assay [1] was 1.05%; in assay [2], -24.8%.

Take `CCOC(=O)N1CCN(C(=O)c2ccc3ccn(C)c3c2)CC1`: the Percent Effect in assay [1] is -0.585%; in assay [2] it was 1.39%.

`CN(C)c1cc(CNC(=O)Nc2ccc(S(C)(=O)=O)nc2)ccn1`: the Percent Effect was -1.23% in assay [1] and -117% in assay [2].

On to `Cc1c(F)cc(C(=O)O)cc1S(=O)(=O)Nc1ccc2c(c1)OCCO2`, for which the Percent Effect turned out to be 2.32% in assay [1] and 10.9% in assay [2].

Consider `Cc1nsc(N2CCCN(c3nc(C4CC4)ns3)CC2)n1`, for which the Percent Effect is 0.575% in assay [1] and -18.6% in assay [2].

For the molecule `CS(=O)(=O)N[C@@H]1CCO[C@]2(CCN(C(=O)C3=CCCC3)C2)C1`, the Percent Effect in assay [1] is 3.41%; in assay [2], -0.907%.

Consider `Cc1[nH]ccc1C(=O)N1CCC(c2nnc(Cn3cccn3)n2C)CC1`, for which the Percent Effect in assay [1] was -2.14%; in assay [2] it was -9.29%.

In the case of `Cn1cnnc1S(=O)(=O)C1CCN(S(=O)(=O)c2ccc(F)c(Cl)c2)CC1`, the Percent Effect is 2.04% in assay [1] and -2.86% in assay [2].

`CCc1n[nH]c(C2CN(C(=O)c3nc(C)n4ccccc34)CCO2)n1` (stereo not given): the Percent Effect in assay [1] is 2.55%; in assay [2], -2.71%.

With `Cn1ccnc1CN1CCCN(C(=O)c2ccc3c(c2)COC3)CC1`, the Percent Effect came out at 0.393% in assay [1] and 24.9% in assay [2].

Consider `Cc1ccc(C(=O)Nc2cc(C(C)C)n[nH]2)cn1`, for which the Percent Effect is 2.73% in assay [1] and 1.39% in assay [2].

As for `O=C(c1cccnc1)N1C[C@@H]2CC[C@H](C1)N(Cc1cc(F)ccc1F)C2`, the values for the Percent Effect in assay [1] and in assay [2] were 5.92% and 1.2%, respectively.
